# SNCA viab count = cell viability loss counter-screen | 150,000 tested, 0.12% active | HEK-293-SNCA-luc viability, GF-AFC fluorescence, 24 h | Potency, µM (doses to about 57.1 µM), hits mostly cytotoxic; also: nearly all actives have a fitted effect of over 30% in size
#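 Cytotoxicity counterscreen: after 24 h compound treatment of genome-edited SNCA-luciferase HEK-293 cells, live-cell protease substrate GF-AFC read by fluorescence after 30 min; activity scaled between DMSO (0%) and medium-only (-100%), curves Hill-fitted.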
# SNCA expr inh = reduces expression of the alpha-synuclein gene; HEK-293 SNCA-luciferase knock-in, luminescence, 24 h; Potency, µM (doses to about 57.2 µM), usual class: inhibitors; 140,000 tested, 0.17% active; AID 1671194; also: nearly all actives have a fitted effect of over 45% in size
# FLuc inh-1 = blocks purified firefly luciferase enzyme activity. 76,000 tested, 2.5% active. P08659. AID 1347043. purified P. pyralis luciferase, luminescence, biochemical. Potency, µM (doses to about 115 µM), usual class: inhibitors; also: nearly all actives have a fitted effect of over 65% in size
# Target sequence (P08659 whole entry, looked up): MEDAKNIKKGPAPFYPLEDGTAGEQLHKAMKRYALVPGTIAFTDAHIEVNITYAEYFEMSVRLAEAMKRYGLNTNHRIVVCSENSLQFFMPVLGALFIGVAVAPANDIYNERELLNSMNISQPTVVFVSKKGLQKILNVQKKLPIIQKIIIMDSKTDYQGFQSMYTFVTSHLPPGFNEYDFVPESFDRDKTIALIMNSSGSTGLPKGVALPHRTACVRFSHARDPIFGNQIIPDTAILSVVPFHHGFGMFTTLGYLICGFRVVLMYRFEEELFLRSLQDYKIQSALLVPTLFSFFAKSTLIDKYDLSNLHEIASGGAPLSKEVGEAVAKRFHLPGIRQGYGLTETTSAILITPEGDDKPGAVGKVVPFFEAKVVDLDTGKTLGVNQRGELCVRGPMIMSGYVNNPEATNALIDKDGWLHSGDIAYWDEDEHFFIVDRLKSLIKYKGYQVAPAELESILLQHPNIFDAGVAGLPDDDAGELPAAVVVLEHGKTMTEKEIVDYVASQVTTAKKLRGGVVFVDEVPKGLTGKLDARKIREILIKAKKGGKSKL
#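 Inhibitors were tested against purified firefly luciferase in a biochemical, low-substrate format (both substrates at 10uM) and luminescence measured with a CCD imager.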
# NPR1 antag = blocks ANP-stimulated signaling of human Npr1 receptor; HEK293 hNpr1 GloSensor cGMP, ANP-stimulated luminescence; Potency, µM (doses to about 46.3 µM), most hits filed as inhibitors; 76,000 tested, 1.6% active; calls by dose curve; also: nearly all actives have a fitted effect of over 60% in size
#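 HEK293 cells stably expressing human Npr1 and cGMP GloSensor pGS-40F, loaded 2 h with 2% GloSensor reagent, given compound 30 min at room temperature. Luminescence read before and 20 min after 0.1 nM hNppA.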
# 3T3 cytotox = NIH 3T3 cell cytotoxicity; NIH 3T3 viability, CellTiter-Glo ATP luminescence, 48-72 h; Potency, µM (highest dose often 96.7 µM), hits mostly inhibitors; 94,000 tested, 4.3% active; AID 1345082; also: nearly all actives have a fitted effect of over 55% in size
#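 First NIH 3T3 cells are plated at 400 cells/well; next compound is pinned in; then plates incubate 48 or 72 hr at 37 °C; finally CellTiter-Glo is added and luminescence read after 10 min.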
# HEK293 tox = kills HEK 293 cells; HEK 293 viability, ATP luminescence (CellTiter-Glo), 48-72 h; AID 1345083; 94,000 tested, 6.6% active; Potency, µM (top dose mostly 115 µM), most hits filed as inhibitors; also: nearly all actives have a fitted effect of over 60% in size
#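 Pintool-delivered compounds were incubated with HEK 293 cells (250 cells/well) at 37 degree Celsius for 48 or 72 hr. ATP-dependent luminescence (CellTiter-Glo) then reported remaining viable cells.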
# FLuc SDR no ATP = stabilizes firefly luciferase without ATP; 1,300 tested, 7.8% active; shares compounds with FLuc inh-1; AID 1963318; Purified FLuc-C-HiBiT, Nano-Glo HiBiT luminescence, no ATP; Potency, µM (series often up to 32.7 µM), hits mostly activators; also: nearly all actives have a fitted effect of over 55% in size
# FLuc SDR ATP = binders stabilizing firefly luciferase, plus ATP; shares compounds with FLuc inh-1; purified FLuc-C-HiBiT + ATP, HiBiT complementation luminescence; Potency, µM (series often up to 32.7 µM), hits mostly activators; 1,300 tested, 8.7% active;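 also: signal reports ligand binding via conformational change of the enzyme rather than luciferase catalysis; nearly all actives have a fitted effect of over 55% in size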
# FLuc inh-2 = inhibitors of firefly luciferase enzymatic activity. shares compounds with FLuc inh-1. purified FLuc-C-HiBiT enzyme, luciferin luminescence. Potency, µM (series often up to 32.7 µM), actives largely listed as inhibitors. 1,300 tested, 42% active; also: nearly all actives have a fitted effect of over 70% in size
# Hits are given with their value; i = inactive; ? = inconclusive; nt = no result shown; [ ] = remark or other dose. Shown are actives, neighbours in structure and some others; about 7.2% of the full set was active somewhere. Unless noted, calls follow the shape of the dose curve; as a rule, active = well fitted curve in the direction sought with a large enough effect; inconclusive = small, poorly fitted or top-dose-only effect, or another doubt; inactive = no such curve, though single readings can be large; an effect the other way counts as inactive or inconclusive.
SMILES,SNCA viab count,SNCA expr inh,FLuc inh-1,NPR1 antag,3T3 cytotox,HEK293 tox,FLuc SDR no ATP,FLuc SDR ATP,FLuc inh-2
COc1ccc(-c2ncc3c(n2)OCCN(C)C3=O)cc1F,nt,nt,nt,nt,nt,nt,?,?,18µM
Cc1cc(OCC(=O)Nc2cc(-c3nc4ccccc4[nH]3)ccc2C)ccc1Cl,i,i,nt,nt,nt,nt,nt,nt,nt
COc1ccc(CNC(=O)C[C@@H]2c3nc(NC(=O)c4c(F)cccc4F)sc3C[C@@H]3[C@](C)(CO)[C@H](O)CC[C@]32C)cc1,i,i,i,i,i,?,nt,nt,nt
Cc1ccc(-c2cc3c(=O)n(CCNC(=O)Cc4cccc(F)c4)ccn3n2)c(C)c1,i,i,3.55µM,i,?,?,?,?,5.56µM
COc1ccc(-c2noc([C@@H]3CCCN3C(=O)c3ccsc3)n2)cc1OC,i,i,i,i,i,i,nt,nt,nt
COc1ccc(C(=O)N2CCOCC3(CN(Cc4cc(F)cc(F)c4)C3)C2)c(OC)n1,i,?,i,i,i,i,nt,nt,nt
C[S+](=O)([O-])NC1CCN(c2nc3ncccc3o2)CC1,i,?,i,i,i,i,nt,nt,nt
COc1ncccc1-c1cc(C2=CCOCC2)c2cncn2c1,i,i,i,i,?,i,nt,nt,nt
Cc1noc2c(NCCc3ccccn3)cc(-c3cccnc3)nc12,i,i,i,i,?,i,nt,nt,nt
Cc1cccc(C(=O)Nc2ccc(-c3nc4ccccc4s3)cc2Cl)c1,i,i,nt,nt,nt,nt,i,i,i
COc1ccc(OCC(=O)Nc2cccc(-c3nc4ccccc4s3)c2C)cc1,i,i,nt,nt,nt,nt,i,i,7.9µM
O=C(CCc1ccccc1)N1CCC2(CC1)CC(CO)N(C(=O)c1ccccc1)C2 (configuration not stated),i,i,nt,nt,i,i,nt,nt,nt
Cc1ccccc1Cn1cc(-c2ccncc2)cc1C(=O)NCc1ccncc1,i,i,i,i,?,?,nt,nt,nt
COc1ccc(-c2cc3c(=O)n(CCNC(=O)c4c(F)cccc4F)ccn3n2)cc1,i,i,4µM,i,i,i,?,?,5µM
O=C(NCC1CCOCC1)[C@@H]1C[C@@H](c2ccc(F)cc2)N(CCOc2ccccc2)C1,i,?,i,i,?,?,nt,nt,nt
CCC(C(=O)NCCn1ccn2nc(-c3ccc(OC)cc3)cc2c1=O)c1ccccc1 (configuration not stated),i,i,8.9µM,i,?,?,i,i,?
Cc1c(-c2ccccc2)[nH]c2c(CNC(=O)C3=NN(C)C(=O)CC3)cc(Cl)cc12,i,i,4µM,i,45µM,45µM,i,i,?
COCC1CN(C)CC12CCN(S(=O)(=O)c1cc(F)cc(F)c1)CC2 (configuration not stated),i,i,i,i,i,i,nt,nt,nt
O=C1c2cnc(-c3cccc(CO)c3)nc2OCCN1c1ccccc1,i,7.94µM,3.16µM,?,39.8µM,39.8µM,20.2µM,?,11.4µM
COCc1ccc(C(=O)N2CCCC(CCc3cccc(OC)c3)C2)o1 (configuration not stated),i,i,i,i,?,79.4µM,nt,nt,nt
CCC(C)(C)C(=O)N1CCC2(CCc3nn(Cc4ccccc4)c(=O)n3CC2)CC1,i,i,nt,nt,?,?,nt,nt,nt
COC(=O)c1c(-c2cccs2)csc1NC(=O)c1ccc(Br)cc1,i,i,nt,nt,nt,nt,i,i,11µM
O=C(Nc1cccc(-c2ccc(N3CCOCC3)nn2)c1)Nc1cc(F)ccc1F,?,?,0.89µM,10µM,?,79µM,?,?,2.5µM
CCOC(=O)C(Cc1cccc(N2CCN(C(=O)c3ccccc3F)CC2)c1)OC (configuration not stated),nt,nt,nt,nt,i,?,nt,nt,nt
COc1cc(C(=O)NCCCn2ccnn2)ccc1OC1CCN(C(C)=O)CC1,i,i,i,i,i,i,nt,nt,nt
SMILES,SNCA viab count,SNCA expr inh,FLuc inh-1,NPR1 antag,3T3 cytotox,HEK293 tox,FLuc SDR no ATP,FLuc SDR ATP,FLuc inh-2
Fc1ccccc1-c1nc(-c2ccccc2)no1,nt,nt,nt,nt,nt,nt,?,?,1.6µM
CN(C)c1cccc(C(=O)Nc2ncc(-c3cnn(C)c3)c3c2OCC3)c1,i,i,?,i,?,i,nt,nt,nt
Cc1ncc(C(=O)NCc2ccc3[nH]c(-c4ccccc4F)c(C)c3c2)c(C)n1,i,i,6.31µM,7.94µM,?,?,i,i,7.85µM
Cc1ccc(-c2cc3c(=O)n(CCNC(=O)c4cccc(C#N)c4)ccn3n2)c(C)c1,i,i,2µM,?,35.5µM,44.7µM,?,?,3.13µM
COc1ccc(CC(=O)N2CCCN(S(C)(=O)=O)c3ccccc32)cc1OC,i,i,i,i,i,i,nt,nt,nt
COc1ccc(-c2nc3ccccc3s2)cc1NC(=O)c1cccc([N+](=O)[O-])c1C,i,i,nt,nt,nt,nt,i,i,6.24µM
CCOc1ccc(-c2cn3nc(CC(C)C)sc3n2)cc1,i,i,nt,nt,nt,nt,i,i,5µM
COc1ccc(NC(=O)[C@@H]2C[C@@H](c3ccc(F)cc3)N(Cc3ccccc3)C2)cc1,i,i,i,i,i,?,nt,nt,nt
O=C(c1cc(-c2ccc(F)cc2)nc2ccccc12)N1CCC(c2nc(C3CCOCC3)no2)C1 (configuration not stated),i,i,10µM,i,?,?,?,i,?
COc1cccc(-c2cc3c(=O)n(CCNC(=O)C4CCN(C(C)=O)CC4)ccn3n2)c1,i,i,14µM,i,i,i,?,?,?
COc1cc(OC)cc(C(=O)Nc2ccc(-c3nc4ccccc4s3)c(C)c2)c1,i,i,nt,nt,nt,nt,i,i,i
Cc1ccc(-c2nc3ccccc3s2)cc1NC(=O)COc1ccccc1,i,i,nt,nt,nt,nt,i,i,i
COc1ccc(OCC2CN(Cc3cccs3)[S+](=O)([O-])c3cnccc3O2)cc1 (configuration not stated),i,i,nt,nt,i,?,nt,nt,nt
CCC(=O)N1CCCCCCNC(=O)CC1c1ccccc1 (configuration not stated),i,i,i,i,i,i,nt,nt,nt
Cc1cc(-c2nc3cc(F)ccc3s2)ccc1N,nt,nt,nt,nt,nt,nt,?,?,1.11µM
O=C(NC1CCN(c2nccc(Nc3ccccc3F)n2)CC1)C1CCCC1,i[12.5 µM],i,nt,nt,?,?,nt,nt,nt
Cc1ccc(-c2nnc(C3CN(C(=O)c4sc(C)nc4C)CC34CCOCC4)o2)cc1 (configuration not stated),i,i,i,i,i,i,i,i,i
CCOc1cc2sc(N3CCC(C(=O)Nc4ccc(C(C)C)cc4)CC3)nc2cc1Br,i,i,nt,nt,nt,nt,i,?,7µM
